Experimental findings from article PMC10812921, “Transcriptional Coactivator BOB1 (OBF1, OCA-B) Modulates the Specificity of DNA Recognition by the POU-Domain Factors OCT1 and OCT2 in a Monomeric Configuration” are described below.

Assay [1] deals with POU1 (OCT1 POU domain) (human, UniProt P14859 260-458). Kind of assay: EMSA-SELEX-seq; no BOB1; 20 mM Tris-HCl pH 7.6, 140 mM NaCl, 10% glycerol, 0.5 mM EDTA, 0.05% Triton X-100, 0.1 mg/mL BSA, 0.1 mg/mL poly(dI-dC), 5 mM DTT, room temperature, 20 min; high values mean tight binding. The following applies: protein: recombinant; dsDNA, one strand shown. In short, it runs like this: (§1)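 A double-stranded random 35-nt library (300 ng, PCR-amplified) was incubated with 30 ng tagged POU-domain protein, with or without 28 ng coactivator protein, in 20 μL Tris–HCl pH 7.6 binding buffer for 20 min at RT. The proteins had been expressed in E. coli BL21, purified under denaturing conditions and renatured. Complex bands from native 6% PAGE were eluted and PCR-amplified over four rounds, then sequenced on Illumina. For binding preference, the percentage of sequenced 8-mers matching a motif pattern was calculated.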
Sequence of POU1 (OCT1 POU domain) (P14859 260-458): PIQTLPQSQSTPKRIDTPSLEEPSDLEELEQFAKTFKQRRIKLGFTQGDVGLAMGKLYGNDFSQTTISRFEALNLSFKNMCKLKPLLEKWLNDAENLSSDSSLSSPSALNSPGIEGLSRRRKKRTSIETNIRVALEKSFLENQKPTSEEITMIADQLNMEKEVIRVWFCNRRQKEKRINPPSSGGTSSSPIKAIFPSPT
(In general: Mobility shift assays separate free from complexed probe on a gel.)

Assay [2] concerns the target T1, POU2 (OCT2 POU domain) (human, UniProt P09086 175-386).
T1 sequence: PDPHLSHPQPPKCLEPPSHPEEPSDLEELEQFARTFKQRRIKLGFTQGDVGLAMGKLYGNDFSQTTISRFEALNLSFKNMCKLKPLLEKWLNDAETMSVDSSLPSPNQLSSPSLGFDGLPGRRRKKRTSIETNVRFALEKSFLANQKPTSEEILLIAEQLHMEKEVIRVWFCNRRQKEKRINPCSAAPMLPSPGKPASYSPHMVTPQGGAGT
The description is as above. The following applies: protein: recombinant; dsDNA, one strand shown. The essentials: as §1

Assay [3] has as its target POU1 (OCT1 POU domain);BOB1 (OBF1, OCA-B) (human;human, UniProt P14859;Q16633 260-458;1-256, |). Kind of assay: EMSA-SELEX-seq; with BOB1 (ternary complex band); 20 mM Tris-HCl pH 7.6, 140 mM NaCl, 10% glycerol, 0.5 mM EDTA, 0.05% Triton X-100, 0.1 mg/mL BSA, 0.1 mg/mL poly(dI-dC), 5 mM DTT, room temperature, 20 min; high values mean tight binding. The following applies: protein: recombinant;recombinant; copies: 1;1; dsDNA, one strand shown. In short, it runs like this: as §1

Assay [4] deals with T2, POU2 (OCT2 POU domain);BOB1 (OBF1, OCA-B) (human;human, UniProt P09086;Q16633 175-386;1-256, |).
T2 sequence 1: T1 sequence
T2 sequence 2: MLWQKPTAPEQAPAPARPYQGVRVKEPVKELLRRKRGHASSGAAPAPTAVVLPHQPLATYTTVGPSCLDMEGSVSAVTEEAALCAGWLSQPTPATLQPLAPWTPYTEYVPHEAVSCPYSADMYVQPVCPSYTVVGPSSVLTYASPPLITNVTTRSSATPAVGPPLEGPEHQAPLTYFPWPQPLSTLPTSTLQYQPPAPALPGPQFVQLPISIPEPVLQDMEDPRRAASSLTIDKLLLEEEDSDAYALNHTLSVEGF
The assay is described as above. The following applies: protein: recombinant;recombinant; copies: 1;1; dsDNA, one strand shown. The essentials:
as §1

As to AAAGAAAT, the binding signal is 0.145 % of ANNNNAAN 8-mers in assay [1], 0.112 % of ANNNNAAN 8-mers in assay [2], 0.16 % of ANNNNAAN 8-mers in assay [3] and 0.0958 % of ANNNNAAN 8-mers in assay [4].
As for AGACTAAG, the binding signal in assay [1] was 0.0278 % of ANNNNAAN 8-mers; in assay [2], 0.0328 % of ANNNNAAN 8-mers; in assay [3] it was 0.03 % of ANNNNAAN 8-mers; in assay [4] it was 0.0314 % of ANNNNAAN 8-mers.
The matching figures for ATTGAAAG: 0.0603 % of ANNNNAAN 8-mers, 0.0604 % of ANNNNAAN 8-mers, 0.0632 % of ANNNNAAN 8-mers and 0.0611 % of ANNNNAAN 8-mers.
Consider ATTGGAAT, for which the binding signal is 0.141 % of ANNNNAAN 8-mers in assay [1], 0.18 % of ANNNNAAN 8-mers in assay [2], 0.0968 % of ANNNNAAN 8-mers in assay [3] and 0.0966 % of ANNNNAAN 8-mers in assay [4].
Regarding AGTATAAG, the binding signal in assay [1] was 0.0397 % of ANNNNAAN 8-mers; in assay [2], 0.0587 % of ANNNNAAN 8-mers; in assay [3], 0.041 % of ANNNNAAN 8-mers; in assay [4] it was 0.0454 % of ANNNNAAN 8-mers.
The matching figures for ACTAAAAC: 0.0233 % of ANNNNAAN 8-mers, 0.0311 % of ANNNNAAN 8-mers, 0.023 % of ANNNNAAN 8-mers and 0.0297 % of ANNNNAAN 8-mers.
The like results for ACCGGAAC were, in that order, 0.0137 % of ANNNNAAN 8-mers, 0.0138 % of ANNNNAAN 8-mers, 0.0133 % of ANNNNAAN 8-mers and 0.0124 % of ANNNNAAN 8-mers.
The like results for ATCAGAAT were, in that order, 0.085 % of ANNNNAAN 8-mers, 0.116 % of ANNNNAAN 8-mers, 0.0777 % of ANNNNAAN 8-mers and 0.0784 % of ANNNNAAN 8-mers.
For the sequence AGTACAAA, the binding signal in assay [1] was 0.0336 % of ANNNNAAN 8-mers; in assay [2] it was 0.0328 % of ANNNNAAN 8-mers; in assay [3], 0.0375 % of ANNNNAAN 8-mers; in assay [4] it was 0.0446 % of ANNNNAAN 8-mers.
The matching figures for AAGAAAAT: 0.158 % of ANNNNAAN 8-mers, 0.125 % of ANNNNAAN 8-mers, 0.226 % of ANNNNAAN 8-mers and 0.0958 % of ANNNNAAN 8-mers.
The matching figures for AAAAGAAA: 0.106 % of ANNNNAAN 8-mers, 0.084 % of ANNNNAAN 8-mers, 0.119 % of ANNNNAAN 8-mers and 0.0702 % of ANNNNAAN 8-mers.
For the sequence ACTCAAAT, the binding signal in assay [1] was 0.0889 % of ANNNNAAN 8-mers; in assay [2] it was 0.061 % of ANNNNAAN 8-mers; in assay [3], 0.127 % of ANNNNAAN 8-mers; in assay [4] it was 0.0768 % of ANNNNAAN 8-mers.
Consider AACTCAAA, for which the binding signal in assay [1] is 0.0397 % of ANNNNAAN 8-mers; in assay [2], 0.0368 % of ANNNNAAN 8-mers; in assay [3], 0.0445 % of ANNNNAAN 8-mers; in assay [4], 0.0231 % of ANNNNAAN 8-mers.
For AACTTAAA, the binding signal in assay [1] is 0.0526 % of ANNNNAAN 8-mers; in assay [2], 0.0501 % of ANNNNAAN 8-mers; in assay [3] it was 0.046 % of ANNNNAAN 8-mers; in assay [4], 0.038 % of ANNNNAAN 8-mers.
The matching figures for AATGTAAC: 0.0591 % of ANNNNAAN 8-mers, 0.0639 % of ANNNNAAN 8-mers, 0.046 % of ANNNNAAN 8-mers and 0.0545 % of ANNNNAAN 8-mers.
